In PubChem BioAssay (Tox21) one finds Potency, activity change, positive = activation and max response data, which are given here for seven compounds.

Values without a mark were called inactive. Results filed as inconclusive are left out. Activity calls are given as the source filed them. Unless noted, calls come from the whole dose curve; as a rule, active = well fitted curve in the direction sought with a large enough effect in the repeat runs; inconclusive = weak or mixed curves; inactive = no such curve, though single readings can be large; an effect the other way counts as inactive or inconclusive.

Assay [1] can be described thus: qHTS assay to identify small molecule agonists of the hypoxia (HIF-1) signaling pathway - cell viability counter screen (AID 1224844; calls by dose curve; note: nearly all actives have a fitted effect of over 50% in size; note: potency is the fitted concentration of half-maximal effect). The method, boiled down:
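CellTiter-Glo luminescence read-out, 30 min RT, taken in the same wells as the beta-lactamase HRE reporter assay; HRE-bla ME-180 cells, 0.5% dialyzed FBS, 17 hr compound treatment at 37C, 5% CO2.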
Background: Quantitative high-throughput screening tests each substance at several concentrations.

Assay [2] can be described thus: qHTS assay to identify small molecule agonists of H2AX (AID 1224845; active = well fitted activation curve with a large enough effect in the signal ratio in the repeat runs, not every such curve was filed as active; the % refers to the signal ratio; note: potency is the fitted concentration of half-maximal effect). In short, it runs like this:
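Wild-type CHO-K1 cells plated overnight, then exposed 3 hr at 37C to compounds at 15 concentrations (0.76% DMSO). Lysed, then HTRF anti-pH2AX(S139)-cryptate/anti-H2AX-d2 detection after 24 hr at room temperature; emissions 665 and 620 nm.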

A short description of assay [3]: qHTS assay to identify small molecule agonists of H2AX - cell viability counter screen (AID 1224847; calls by dose curve; note: nearly all actives have a fitted effect of over 30% in size; note: potency is the fitted concentration of half-maximal effect). In short, it runs like this:
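After overnight plating of 1000 CHO-K1 cells per well, a 15-concentration compound series was applied for 3 hr at 37C. Luminescence from CellTiter-Glo, read following 30 min at room temperature, reflected cell viability.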

Assay [4] can be described thus: qHTS assay to identify small molecule antagonists of the estrogen related receptor (ERR) signaling pathway from Tox21 library (AID 1224848). Note: nearly all actives have a fitted effect of over 50% in size. Note: potency is the fitted concentration of half-maximal effect. The method, boiled down: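 First, 2,000 ERR cells per well were plated and held 6 h at 37 C/5% CO2. Next, compounds in DMSO were pinned in and left 18 h at 37 C. Finally, ONE-Glo was added and luminescence read after 30 min at room temperature.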

A short description of assay [5]: qHTS assay to identify small molecule agonists of the estrogen related receptor (ERR) signaling pathway from Tox21 library (AID 1224849; calls by dose curve; note: nearly all actives have a fitted effect of over 15% in size). Particulars: ERR reporter cell line, ONE-Glo luciferase, 18 h; at 92.4 µM (top of the series) unless noted. The method, boiled down: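 Luminescence readout (ONE-Glo, 30 min RT) after 18 h compound exposure at 37 C of NTP-supplied ERR reporter cells; cells were plated 6 h before compound addition by pin tool.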

Assay [6] is described as follows: qHTS RealTime-Glo MT Cell Viability Assay in HepG2 cells - 24 hour (AID 1224867). Note: nearly all actives have a fitted effect of over 50% in size. Note: potency is the fitted concentration of half-maximal effect. The method, boiled down: (§1)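 HepG2 cells (600/well) were dispensed with RealTime-Glo reagents, incubated 5 h at 37 °C, then treated with compounds in DMSO for up to 40 h. Nonlytic NanoLuc luminescence reflecting viable cells was read at each stated time point.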
Assay [7] in a line: qHTS RealTime-Glo MT Cell Viability Assay in HEK293 cells - 32 hour (AID 1224868). Note: nearly all actives have a fitted effect of over 50% in size. Note: potency is the fitted concentration of half-maximal effect. In short, it runs like this:
(§2)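 HEK293 cells seeded with NanoLuc/prosubstrate reagent, rested 5 h at 37 C, then dosed and kept at 37 C up to 40 h. Nonlytic real-time luminescence from viable cells read at 0, 8, 16, 24, 32 and 40 h.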

Assay [8] can be described thus: A CellTox Green Cytotoxicity Assay to monitor cytotoxicity in HEK293 cells - 0 hour (AID 1224869). Note: nearly all actives have a fitted effect of over 50% in size. In short, it runs like this:
(§3)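 Read-out: fluorescence of a cell-impermeant cyanine dye staining DNA of dead cells, proportional to cytotoxicity. HEK293, 600 cells/well with reagent, compound (23 nL DMSO) added after 5 h; reads at 0, 8, 16, 24, 32, 40 h.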

Assay [9] in a line: qHTS RealTime-Glo MT Cell Viability Assay in HepG2 cells - 40 hour (AID 1224870). Note: nearly all actives have a fitted effect of over 50% in size. Note: potency is the fitted concentration of half-maximal effect. The method, boiled down: (§4)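 HepG2 cells mixed with RealTime-Glo MT reagents (NanoLuc plus cell-permeant prosubstrate) were seeded at 600 cells/well, incubated 5 h at 37 C/5% CO2, then pinned with compounds in DMSO; nonlytic luminescence tracked viability during 40 h treatment.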
Assay [10] in a line: A CellTox Green Cytotoxicity Assay to monitor cytotoxicity in HEK293 cells - 40 hour (AID 1224871). Note: nearly all actives have a fitted effect of over 45% in size. Note: potency is the fitted concentration of half-maximal effect. In short, it runs like this:
as §3

Assay [11] is described as follows: qHTS RealTime-Glo MT Cell Viability Assay in HepG2 cells - 8 hour (AID 1224873). Note: nearly all actives have a fitted effect of over 55% in size. Note: potency is the fitted concentration of half-maximal effect. The method, boiled down: as §4
The nature of assay [12]: qHTS RealTime-Glo MT Cell Viability Assay in HEK293 cells - 40 hour (AID 1224874). Note: nearly all actives have a fitted effect of over 50% in size. Note: potency is the fitted concentration of half-maximal effect. Particulars: RealTime-Glo luminescence; max response: stronger effect = lower value. In short, it runs like this: (§5)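 Luminescence readout at each listed time point; HEK293, 600 cells/well, RealTime-Glo MT reagent added with cells; compounds pinned (23 nL in DMSO) after 5 h at 37 C; continuous culture at 37 C.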

Assay [13] in a line: A CellTox Green Cytotoxicity Assay to monitor cytotoxicity in HEK293 cells - 24 hour (AID 1224875). Note: nearly all actives have a fitted effect of over 45% in size. Note: potency is the fitted concentration of half-maximal effect. The method, boiled down: as §3
Assay [14] is described as follows: A CellTox Green Cytotoxicity Assay to monitor cytotoxicity in HepG2 cells - 16 hour (AID 1224876). Note: nearly all actives have a fitted effect of over 45% in size. Note: potency is the fitted concentration of half-maximal effect. In short, it runs like this: (§6)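 HepG2, 600 cells/well premixed w/ CellTox Green; 5 h settle, 37 C/5% CO2; pintool cpd add (DMSO); 37 C, 40 h; fluorescence read at 0, 8, 16, 24, 32, 40 h.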
Assay [15] in a line: qHTS RealTime-Glo MT Cell Viability Assay in HepG2 cells - 32 hour (AID 1224877). Note: nearly all actives have a fitted effect of over 55% in size. Note: potency is the fitted concentration of half-maximal effect. The method, boiled down:
as §1

The nature of assay [16]: A CellTox Green Cytotoxicity Assay to monitor cytotoxicity in HepG2 cells - 24 hour (AID 1224878). Note: nearly all actives have a fitted effect of over 45% in size. Note: potency is the fitted concentration of half-maximal effect. In short, it runs like this: as §6
A short description of assay [17]: qHTS RealTime-Glo MT Cell Viability Assay in HEK293 cells - 0 hour (AID 1224880). In short, it runs like this:
as §5

A short description of assay [18]: qHTS RealTime-Glo MT Cell Viability Assay in HEK293 cells - 16 hour (AID 1224872). Note: nearly all actives have a fitted effect of over 50% in size. Note: potency is the fitted concentration of half-maximal effect. The method, boiled down: as §2
Assay [19] is described as follows: A CellTox Green Cytotoxicity Assay to monitor cytotoxicity in HepG2 cells - 40 hour (AID 1224879). Note: nearly all actives have a fitted effect of over 40% in size. Note: potency is the fitted concentration of half-maximal effect. The method, boiled down: as §6
% is set by controls: 0 for no effect and ±100 for the full control effect.

As to `Oc1cc(Cl)c(Cl)c(Cl)c1Cl`, the Potency entry in assay [1], in [2], in assay [6], in assay [8], in assay [9] and in assay [10] was “inactive” each time. For the same compound, the Potency result in assay [11], in assay [13], in assay [14], in assay [15], in [16] and in assay [17] was “inactive” each time. Also, the Potency is 49300 nM (active) in [3], 26700 nM (active) in assay [4], 47800 nM (active) in [7] and 47800 nM (active) in assay [12]. Besides, in assay [5], the activity change, positive = activation was -60.7%.
Turning to `[F][Sn]([c]1ccccc1)([c]1ccccc1)[c]1ccccc1`, the Potency in assay [1] was 549 nM (active); in assay [2] it was 1420 nM (active); in assay [3], 22500 nM (active); in assay [4], 545 nM (active); in assay [6], 436 nM (active); in assay [7], 436 nM (active). The Potency was 219 nM (active) in assay [9]; 1550 nM (active) in [10]; 549 nM (active) in assay [18]; 1740 nM (active) in assay [11]; 436 nM (active) in assay [12]; 3470 nM (active) in assay [13]. For the same compound, the Potency was 1740 nM (active) in [14], 347 nM (active) in assay [15], 2190 nM (active) in assay [16] and 692 nM (active) in assay [19]. Moreover, in assay [5], the activity change, positive = activation is -81.3%. Moreover, the Potency entry in assay [8] and in [17] was “inactive” in each case.
On to `COc1c2c(cc3c1OCO3)CCN(C)C2`, for which the Potency entry in assay [1], in assay [2], in [3], in assay [6], in assay [7] and in [8] was “inactive” throughout. For the same compound, the Potency entry in assay [9], in [10], in assay [18], in assay [11], in assay [13] and in assay [14] was “inactive” in each case. Further, the Potency entry in [15], in [16], in assay [19] and in assay [17] was “inactive” each time. In addition, the max response in assay [12] was -9.04%.
As for `O=C(O)[C@H](O)[C@@H](O)C(=O)O`, the Potency entry in [1], in assay [2], in assay [3], in [6], in assay [7] and in [8] was “inactive” each time. Besides, the Potency entry in [9], in [10], in assay [18], in [11], in assay [13] and in [14] was “inactive” throughout. Also, the Potency entry in [15], in assay [16], in assay [19] and in assay [17] was “inactive” in each case. Moreover, in assay [12], the max response was 5.57%.
In the case of `C[C@]12Cc3cn[nH]c3C[C@@H]1CC[C@@H]1[C@@H]2CC[C@@]2(C)[C@H]1CC[C@]2(C)O`, the Potency was 8490 nM (active) in assay [1] and 26600 nM (active) in [4]. The Potency result in assay [2], in assay [3], in assay [6], in [8], in assay [9] and in assay [10] was “inactive” throughout. Besides, the Potency result in assay [11], in assay [13], in [14], in [15] and in assay [17] was “inactive” in each case. Also, the activity change, positive = activation in assay [5] was -42.2% [at 42.5 µM].
For `CNC(=O)O/N=C(\C)C(C)S(C)(=O)=O` (stereo not drawn), the Potency result in assay [1], in [2], in [3], in [4], in assay [6] and in assay [7] was “inactive” throughout. Also, the Potency entry in [8], in assay [9], in assay [10], in assay [18], in assay [11] and in [13] was “inactive” throughout. Further, the Potency entry in assay [15] and in assay [17] was “inactive” throughout. In addition, the activity change, positive = activation in [5] is 7.13% [at 872 µM]. For the same compound, in assay [12], the max response was 1.59%.
As to `Cc1cnc2c(C(=O)O)c(Cl)ccc2c1`, the Potency result in [1], in [2], in assay [3], in assay [4], in [6] and in [7] was “inactive” each time. The Potency entry in [8], in [9], in assay [10], in [18], in assay [11] and in assay [13] was “inactive” throughout. Besides, the Potency entry in assay [15], in assay [16], in assay [19] and in assay [17] was “inactive” throughout. In addition, the activity change, positive = activation in [5] is -0.863%. The max response in assay [12] was 3.08%.
